Experimental data as given in PubChem BioAssay (Tox21).
Records with an inconclusive call do not appear. Active and inactive are the calls of the source. Unless noted, calls follow the shape of the dose curve; as a rule, active = well fitted curve in the direction sought with a large enough effect in the repeat runs; inconclusive = weak or mixed curves; inactive = no such curve, though single readings can be large; an effect the other way counts as inactive or inconclusive.

Tests used:
[1] = A CellTox Green Cytotoxicity Assay to monitor cytotoxicity in HepG2 cells - 8 hour (AID 1224890); also: nearly all actives have a fitted effect of over 45% in size
Method in brief: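 Real-time, homogeneous cytotoxicity readout: dead-cell DNA staining by CellTox Green in HepG2 monolayers, fluorescence measured at timed intervals up to 40 h of continuous compound exposure.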

[2] = target: Estrogen receptor (Homo sapiens) (UniProt P03372); assay: qHTS assay to identify small molecule antagonists of the estrogen receptor alpha (ER-alpha) signaling pathway using the BG1 cell line in the presence of 0.1 nM 17-beta-estradiol (AID 1259244); also: nearly all actives have a fitted effect of over 50% in size; also: potency is read from the fitted curve at half-maximal effect
Method in brief: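 After 5 days in hormone-depleted medium (charcoal-stripped serum, no phenol red), VM7Luc4E2 cells were seeded, incubated 24 h, then co-treated with compound and 0.1 nM (final) estradiol for 22 h before luminescence detection.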

[3] = qHTS assay to identify small molecule HDAC inhibitors - cell viability counter screen (AID 1259365); also: series mostly up to about 92 µM; nearly all actives have a fitted effect of over 50% in size
Method in brief: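 HCT-116 (wild type), 1,500 cells/well, overnight 37C/5% CO2; compound in DMSO 2hr; CellTiter-Glo 30min RT; luminescence read.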

[4] = qHTS assay to identify small molecule agonists of the sonic hedgehog signaling (Shh) pathway - cell viability counter screen (AID 1259366); also: nearly all actives have a fitted effect of over 50% in size; also: potency is read from the fitted curve at half-maximal effect
Method in brief: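 CellTiter-Fluor fluorescence read-out, 1 hr at 37C, added after 23hr compound exposure. Cells: 3T3 Gli1-Luc, an NIH/3T3 clone with stably integrated Gli1-Luc reporter, plated 4hr before compound.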

[5] = qHTS assay to identify small molecule antagonists of the sonic hedgehog signaling (Shh) pathway - cell viability counter screen (AID 1259367); also: nearly all actives have a fitted effect of over 55% in size; also: potency is read from the fitted curve at half-maximal effect
Method in brief: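 Seed 3T3 Gli1-Luc cells at 2,000 per well; incubate 4 hr; add compound in DMSO, then conditioned medium; incubate at 37C with 5% CO2; add CellTiter-Fluor after 23 hr; read fluorescence 1 hr later.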

[6] = qHTS assay to identify small molecule agonists of the sonic hedgehog signaling (Shh) pathway (AID 1259368; calls by dose curve;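 also: NIH/3T3-derived 3T3Gli1-Luc cells carrying a stable Gli1-driven firefly luciferase reporter; series mostly up to about 92 µM; nearly all actives have a fitted effect of over 15% in size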)
Method in brief: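 Steps: seed 3T3 Gli1-Luc cells, incubate 4 hr at 37 C, pin-transfer compounds in DMSO alongside a positive control, incubate 24 hr, add luciferase detection reagent, wait 30 min at room temperature, read luminescence.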

[7] = qHTS assay to identify small molecule antagonists of the sonic hedgehog signaling (Shh) pathway (AID 1259369; calls by dose curve; also: nearly all actives have a fitted effect of over 45% in size; also: potency is read from the fitted curve at half-maximal effect)
Method in brief: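 Inhibition of Shh signalling is measured as reduced Gli1-response-element firefly luciferase output in an NIH/3T3-derived stable reporter clone stimulated with conditioned medium for 24hr.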

[8] = qHTS assay to identify small molecule agonists of the androgen receptor (AR) signaling pathway in the presence of an antagonist - cell viability counter screen (AID 1259379); also: nearly all actives have a fitted effect of over 25% in size; also: potency is read from the fitted curve at half-maximal effect
Method in brief: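 Fluorescence from CellTiter-Fluor, added after 15 hr and read 1 hr later, gave cell viability. Cells were MDA-kb2 exposed to compounds (15 concentrations) in the presence of 3.0uM nilutamide at 37C, 0% CO2.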

[9] = qHTS assay to identify small molecule agonists of the estrogen receptor beta (ER-beta) signaling pathway - cell viability counter screen (AID 1259380); also: nearly all actives have a fitted effect of over 30% in size; also: potency is read from the fitted curve at half-maximal effect
Method in brief: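 Same-well viability counter screen. Cells: ER-beta-UAS-bla HEK293T, plated 6 hr before compound, in 2% charcoal-stripped FBS. Compound exposure 16 hr, 37C; viability by CellTiter-Glo luminescence after 30 min at room temperature.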

[10] = target: Androgen receptor (Homo sapiens) (UniProt P10275); assay: qHTS assay to identify small molecule agonists of the androgen receptor (AR) signaling pathway in the presence of an antagonist (AID 1259381; calls by dose curve; also: nearly all actives have a fitted effect of over 15% in size)
Method in brief: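 Cells are MDA-kb2 (human breast carcinoma, MMTV-luc, AR/GR responsive). Nilutamide is present at 3.0uM final throughout; compounds are added at 15 concentrations and incubated 16hr at 37C before ONE-Glo luminescence detection.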

[11] = qHTS assay to identify small molecule antagonists of the estrogen receptor beta (ER-beta) signaling pathway - cell viability counter screen (AID 1259382); also: nearly all actives have a fitted effect of over 55% in size; also: potency is read from the fitted curve at half-maximal effect
Method in brief: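 Following a 6 hr plating period, HEK293T cells carrying a UAS-driven beta-lactamase reporter under ER-beta control received compounds and 1nM E2 (final). After 16 hr at 37C and 2 hr substrate loading, CellTiter-Glo luminescence indicated viability.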

[12] = target: Estrogen receptor (Homo sapiens) (UniProt P03372); assay: qHTS assay to identify small molecule agonists of the estrogen receptor alpha (ER-alpha) signaling pathway in the presence of an antagonist (AID 1259383; calls by dose curve; also: top concentration of the series differs between compounds; nearly all actives have a fitted effect of over 15% in size)
Method in brief: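 Cells are hormone-deprived for 5 days (charcoal-stripped FBS, no phenol red), plated for 24hr, spiked with 10.0nM ICI-182,780, then dosed at 15 concentrations. After 22hr at 37C, ONE-Glo luminescence reports ERE-luciferase activity.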

[13] = qHTS assay to identify small molecule antagonists of the androgen receptor (AR) signaling pathway using the MDA cell line in the presence of 0.5 nM R1881 - cell viability counter screen (AID 1259242); also: nearly all actives have a fitted effect of over 45% in size; also: potency is read from the fitted curve at half-maximal effect
Method in brief: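 Cytotoxicity toward MDA-kb2 cells is measured by CellTiter-Fluor live-cell protease fluorescence after 16 hr compound exposure at 37C in the presence of 0.5 nM R1881 stimulator.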

[14] = qHTS assay to identify small molecule HDAC inhibitors (AID 1259364); also: nearly all actives have a fitted effect of over 45% in size; also: potency is read from the fitted curve at half-maximal effect
Method in brief: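 Homogeneous cell-based luminescent assay of endogenous class I/II HDAC activity; HCT-116 cells, 2 h compound exposure, 30 min HDAC-Glo development at RT.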

[15] = target: Estrogen receptor beta (Homo sapiens) (UniProt Q92731); assay: qHTS assay to identify small molecule agonists of the estrogen receptor beta (ER-beta) signaling pathway (AID 1259377; active = well fitted activation curve with a large enough effect in the signal ratio in the repeat runs, not every such curve was filed as active; the % refers to the signal ratio)
Method in brief: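 Beta-lactamase reporter readout: fluorescence of LiveBLAzer B/G FRET substrate after 2 h at room temperature, following 16 h compound treatment of ER-beta-UAS-bla HEK293T cells at 37C in 2% charcoal-stripped FBS medium.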

[16] = target: Estrogen receptor beta (Homo sapiens) (UniProt Q92731); assay: qHTS assay to identify small molecule antagonists of the estrogen receptor beta (ER-beta) signaling pathway (AID 1259378; active = well fitted inhibition curve with a large enough effect in the signal ratio in the repeat runs, not every such curve was filed as active; the % refers to the signal ratio; also: potency is read from the fitted curve at half-maximal effect)
Method in brief: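 ER-beta-UAS-bla HEK293T cells in 2% charcoal-stripped FBS medium treated with compound plus 1nM final 17-beta-estradiol for 16 hr at 37C. Beta-lactamase reporter read by FRET substrate fluorescence after 2 hours at room temperature.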

[17] = qHTS assay to identify small molecule agonists or antagonists of the thyroid stimulating hormone receptor (TSHR) signaling pathway - wild type cell line counter screen (AID 1259384; calls by dose curve)
Method in brief: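 Wild-type Hek293 cells, 800/well, 18 h at 37C, then compound with Ro20-1724 for 30 min RT. cAMP by HTRF (cAMP-d2/anti-cAMP cryptate), 1 h RT, fluorescence read. 15 concentrations, triplicates.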

[18] = target: Androgen receptor (Homo sapiens) (UniProt P10275); assay: qHTS assay to identify small molecule antagonists of the androgen receptor (AR) signaling pathway using the MDA cell line in the presence of 0.5 nM R1881 (AID 1259243); also: nearly all actives have a fitted effect of over 50% in size
Method in brief: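 Steps: seed MDA-kb2 cells, incubate 5 hr at 37C; pin-transfer compounds in DMSO; add R1881 to 0.5 nM final; incubate 16 hr; add ONE-Glo, wait 30 min at room temperature; read luminescence.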

[19] = qHTS assay to identify small molecule antagonists of the estrogen receptor alpha (ER-alpha) signaling pathway using the BG1 cell line in the presence of 0.1 nM 17-beta-estradiol - cell viability counter screen (AID 1259241); also: potency is read from the fitted curve at half-maximal effect; nearly all actives have a fitted effect of over 40% in size
Method in brief: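 Live-cell protease activity (CellTiter-Fluor fluorescence, 30 min) was read in the same wells after VM7Luc4E2 cells had been exposed to compounds with 0.1 nM 17beta-estradiol for 22 hr at 37C.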

Measured: Potency

Chain of Estrogen receptor beta (Homo sapiens) (Q92731 whole entry, looked up): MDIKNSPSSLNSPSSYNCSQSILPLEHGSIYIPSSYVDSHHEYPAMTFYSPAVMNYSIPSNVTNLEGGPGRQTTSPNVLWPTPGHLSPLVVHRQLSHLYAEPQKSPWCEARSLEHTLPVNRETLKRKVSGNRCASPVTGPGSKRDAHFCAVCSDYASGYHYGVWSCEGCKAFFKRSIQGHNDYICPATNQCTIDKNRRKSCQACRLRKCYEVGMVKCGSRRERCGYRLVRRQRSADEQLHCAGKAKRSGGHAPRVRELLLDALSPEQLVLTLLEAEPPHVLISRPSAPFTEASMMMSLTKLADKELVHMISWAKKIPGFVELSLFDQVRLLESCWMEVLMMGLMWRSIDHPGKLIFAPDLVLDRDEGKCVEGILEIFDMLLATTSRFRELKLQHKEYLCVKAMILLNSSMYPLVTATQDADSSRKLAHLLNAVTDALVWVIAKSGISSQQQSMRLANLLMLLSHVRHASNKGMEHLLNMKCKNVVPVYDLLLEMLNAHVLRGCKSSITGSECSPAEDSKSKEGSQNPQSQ
Chain of Estrogen receptor (Homo sapiens) (P03372 whole entry, looked up): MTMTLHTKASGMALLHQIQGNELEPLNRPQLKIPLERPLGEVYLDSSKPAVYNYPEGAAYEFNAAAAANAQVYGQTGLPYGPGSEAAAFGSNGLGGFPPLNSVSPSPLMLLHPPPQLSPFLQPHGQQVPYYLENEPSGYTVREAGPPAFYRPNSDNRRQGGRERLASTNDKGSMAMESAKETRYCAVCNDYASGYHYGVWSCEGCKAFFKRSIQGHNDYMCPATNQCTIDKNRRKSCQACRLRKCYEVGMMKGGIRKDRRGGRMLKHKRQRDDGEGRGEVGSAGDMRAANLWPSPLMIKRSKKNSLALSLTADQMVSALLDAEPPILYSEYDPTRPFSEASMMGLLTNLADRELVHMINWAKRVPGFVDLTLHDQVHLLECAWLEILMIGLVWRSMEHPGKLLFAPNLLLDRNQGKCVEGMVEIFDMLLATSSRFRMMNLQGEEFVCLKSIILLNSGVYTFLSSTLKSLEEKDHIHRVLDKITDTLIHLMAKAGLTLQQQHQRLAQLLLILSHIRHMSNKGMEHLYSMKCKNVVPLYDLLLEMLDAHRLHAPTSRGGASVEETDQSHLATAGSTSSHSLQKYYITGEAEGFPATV
Chain of Androgen receptor (Homo sapiens) (P10275 whole entry, looked up): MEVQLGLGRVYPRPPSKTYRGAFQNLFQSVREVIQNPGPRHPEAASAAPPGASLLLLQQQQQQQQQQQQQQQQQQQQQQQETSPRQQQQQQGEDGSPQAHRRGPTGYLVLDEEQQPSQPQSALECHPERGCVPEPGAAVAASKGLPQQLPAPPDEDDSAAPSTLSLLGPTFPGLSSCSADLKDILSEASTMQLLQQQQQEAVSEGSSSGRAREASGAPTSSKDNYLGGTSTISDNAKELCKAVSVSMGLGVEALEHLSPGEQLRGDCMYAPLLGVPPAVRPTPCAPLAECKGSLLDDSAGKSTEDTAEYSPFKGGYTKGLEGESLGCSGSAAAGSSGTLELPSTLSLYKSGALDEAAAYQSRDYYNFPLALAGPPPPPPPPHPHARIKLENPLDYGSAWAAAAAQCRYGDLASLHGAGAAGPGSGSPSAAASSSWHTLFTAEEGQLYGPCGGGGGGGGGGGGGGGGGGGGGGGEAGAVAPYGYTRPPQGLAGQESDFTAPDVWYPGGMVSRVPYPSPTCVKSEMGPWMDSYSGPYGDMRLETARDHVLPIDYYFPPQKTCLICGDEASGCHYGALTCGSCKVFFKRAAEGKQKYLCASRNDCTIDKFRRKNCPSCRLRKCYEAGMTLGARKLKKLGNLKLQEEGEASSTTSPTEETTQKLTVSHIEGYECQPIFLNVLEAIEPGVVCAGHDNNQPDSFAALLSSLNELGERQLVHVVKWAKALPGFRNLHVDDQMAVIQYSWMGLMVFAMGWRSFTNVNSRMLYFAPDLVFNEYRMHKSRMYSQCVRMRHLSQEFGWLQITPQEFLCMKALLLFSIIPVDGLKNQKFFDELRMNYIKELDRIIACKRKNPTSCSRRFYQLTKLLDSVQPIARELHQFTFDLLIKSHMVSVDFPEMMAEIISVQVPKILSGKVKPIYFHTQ

CN1CCCN(C(c2ccccc2)c2ccc(Cl)cc2)CC1 (configuration not stated)
active: [4] 15 µM | [5] 13.3 µM | [7] 5.96 µM | [8] 26.6 µM | [9] 13.3 µM | [11] 13.3 µM
inactive: [1] | [2] | [3] | [6] | [10] | [12]

COc1ccc(-c2cc(=S)ss2)cc1
active: [14] 11.9 µM | [16] 13.3 µM
inactive: [1] | [13] | [3] | [4] | [5] | [6] | [7] | [15] | [9] | [11] | [17]

COc1ccc2nc(S(=O)Cc3ncc(C)c(OC)c3C)[nH]c2c1 (configuration not stated)
inactive: [1] | [13] | [2] | [14] | [3] | [4] | [5] | [6] | [8] | [9] | [11] | [12] | [17]

CC(=O)NCCO
inactive: [1] | [13] | [14] | [3] | [4] | [5] | [6] | [7] | [15] | [16] | [8] | [9] | [11] | [17]

CC[C@@H](CO)NCCN[C@@H](CC)CO
inactive: [1] | [14] | [3] | [4] | [5] | [6] | [7] | [15] | [16] | [8] | [9] | [11]

CC1C(C)(C)C2=C(C(=O)CCC2)C1(C)C (configuration not stated)
inactive: [1] | [13] | [2] | [14] | [3] | [4] | [5] | [6] | [8] | [9] | [11] | [12] | [17]

CCCCOCCOC(=O)c1cccnc1
inactive: [1] | [18] | [2] | [14] | [3] | [4] | [5] | [6] | [7] | [15] | [16] | [8] | [9] | [10] | [11] | [12] | [17]

Nc1ccc(N=Nc2ccc(N)cc2)cc1
inactive: [1] | [13] | [2] | [3] | [6] | [12] | [17]
active: [14] 12.2 µM | [8] 27.3 µM

CO[C@@H]1[C@@H](OC)[C@H](C)[C@@](O)(CC(=O)O)O[C@H]1[C@H](C)[C@H]1O[C@@]2(CC[C@@](C)([C@H]3CC[C@@](C)([C@@H]4O[C@@H]([C@H]5O[C@](C)(O)[C@H](C)C[C@@H]5C)C[C@@H]4OC4C[C@H](OC)[C@@H](OC)[C@H](C)O4)O3)O2)C[C@H](O)[C@H]1C (some centres not stated)
inactive: [3] | [6] | [15] | [12] | [17]
active: [19] 3.35 µM | [13] 1.68 µM | [2] 11.9 µM | [4] 4.22 µM | [5] 3.76 µM | [7] 0.211 µM | [16] 11.9 µM | [8] 1.68 µM | [9] 1.88 µM | [11] 2.66 µM

COc1cc(NCc2ccc3nc(N)nc(N)c3c2C)cc(OC)c1OC
active: [4] 15 µM | [5] 15 µM | [9] 0.237 µM
inactive: [1] | [13] | [2] | [3] | [6] | [8] | [12] | [17]

CCCOC(=O)c1c(Cl)c(Cl)c(Cl)c(Cl)c1C(=O)OCCC
inactive: [1] | [13] | [14] | [3] | [4] | [5] | [6] | [7] | [15] | [16] | [8] | [9] | [11]
